Screens (PubChem BioAssay)
MARV entry inh: qHTS for inhibitors of binding or entry into cells for Marburg Virus | Marburg virus pseudotyped entry inhibition, cell reporter | AID 540276, 2011 | Potency, µM (titrated, usually from 37.8 µM), for the others: top-dose activity change, negative = inhibition, usual class: inhibitors | actives 1.8% (n = 300,000); calls by dose curve; tested in HEK293 cells; also: potency is read from the fitted curve at half-maximal effect
LASV entry inh: qHTS for Inhibitors of binding or entry into cells for Lassa Virus | Lassa virus pseudotype entry inhibition, cell reporter | Potency, µM (highest dose often 37.9 µM), for inactives: at the top dose activity change, negative = inhibition, usual class: inhibitors | actives 1.2% (n = 300,000); calls by dose curve; tested in HEK293 cells; also: potency is read from the fitted curve at half-maximal effect; nearly all actives have a fitted effect of over 50% in size
FMDV inh: High Throughput Screening for Foot and Mouth Disease Virus Antivirals; FMDV antiviral cell-based qHTS; Potency, µM (series often up to 57.9 µM), for inactives: top-dose activity change, negative = inhibition, usual class: inhibitors; actives 1.2% (n = 410,000); AID 1159524, 2015; calls by dose curve; tested in HEK293T cells; also: read-out not given here; potency is read from the fitted curve at half-maximal effect; nearly all actives have a fitted effect of over 45% in size
HCMV antiviral: qHTS Assay for inhibitors of the human cytomegalovirus (HCMV); AID 1259415, 2018; HFF cells, HCMV-luciferase reporter, 72 h; hits give low values; actives 4.5% (n = 410,000); activity change, negative = inhibition, % at 57.5 µM; in the data active = activity change below about -60%; inconclusive = no clear call, values can overlap the other calls; inactive = above about -39%
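Luciferase read-out from HCMV-luciferase-infected HFFs (MOI 1 PFU/cell) 72 h post infection at 37C; compounds added after 16 h cell attachment; activity normalized between buffer-only basal and Salinomycin (10uM) inhibitor controls.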
HCV inhibitor: qHTS Assay for Inhibitors of Hepatitis C Virus (HCV). Huh7.5.1 HCVcc-Cre infection, luciferase reporter, 44 h. Potency, µM (titrated, usually from 41.8 µM), inactives show top-dose activity change, negative = inhibition, most hits filed as inhibitors. actives 3.4% (n = 340,000); active = well fitted inhibition curve with a large enough effect; inconclusive = small, poorly fitted or top-dose-only effect, or another doubt; inactive = no such curve, though single readings can be large or run the other way; also: potency is read from the fitted curve at half-maximal effect
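Compounds are dispensed onto cells plated 4 h earlier at 1,000 per well, with HCVcc-Cre virus (about 0.5 moi) added next. Following 44 h of culture, luminescent signal is measured for 15 sec after 15 min with substrate at room temperature.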
An asterisk follows results filed as active; ? = inconclusive; · = no result given; [ ] = dose if it differs, or a comment. The list is not random: actives were taken first. Their share in the collection is about 7.9%. % is scaled to controls: 0 for no effect and ±100 for the full control effect.

SMILES	MARV entry inh	LASV entry inh	FMDV inh	HCMV antiviral	HCV inhibitor
C/C(=N\NC(=O)CNC(=O)C(c1ccccc1)c1ccccc1)c1ccc(C(C)(C)C)cc1	-6%	-5%	-2%	-76*	21%
COCCNC(=O)C1CCN(C(=O)c2cc3sccc3n2Cc2ccc(Cl)cc2)CC1	7.9µM*	·	?	·	·
Cc1ccc(NS(=O)(=O)c2ccc3c(c2)oc(=O)n3C)cc1C	2%	-2%	15%	-101*	?
COc1ccc(CCN2CN(S(=O)(=O)c3ccccc3)c3nc4ccccc4nc32)cc1OC	-26%	-4%	-11%	-66*	?
O=C(Nc1ccc(CN2CCS(=O)(=O)CC2)cc1)c1ccc(Cl)cc1	-19%[46.1 µM]	-21%	-21%	?	10µM*
Cc1ccc(NC(=O)CN(C)C(=O)c2ccc3[nH]c4c(c3c2)CC(C)CC4)cc1 (stereo unspecified)	?	?	-17%	-29	?
CCOC(=O)c1cc2c(=O)n3ccccc3nc2n(CC2CCCO2)c1=NC(=O)c1cccc(C)c1 (stereo unspecified)	0%[46.1 µM]	?	11%	-4	·
CCCCc1ccc(-n2nc3cc(C)c(NC(=O)Cc4ccccc4)cc3n2)cc1	14%[46.1 µM]	11%[46.1 µM]	-5%	-24	·
COC(=O)c1cc(CNC(=O)c2ccncc2)cc(NC(=O)c2ccccc2Cl)c1	·	·	-1%	·	·
O=C(CSc1nnc(CNC(=O)c2ccccc2)o1)NCc1ccc2c(c1)OCO2	21%	-11%	4%	-17	-2%
Cc1c(NC(=S)NC(=O)c2ccccc2)c(=O)n(-c2ccccc2)n1C	14%	14%	7%	-6	21%
CC1=CC(=O)C2C(C)(C)CCC[C@@]2(C)[C@@]1(O)CCc1ccoc1 (stereo partly specified)	·	·	-15%	·	·
CCCNC(=O)OC[C@H]1O[C@H](CCON=CC[C@@H]2C=C[C@H](OC(C)=O)[C@@H](COC(C)=O)O2)C=C[C@H]1Oc1ccc(OC)cc1	6%[14.2 µM]	7%[14.3 µM]	·	·	·
COc1ccc(-c2ccccc2)cc1NC(=O)[C@@H]1O[C@H](CO)[C@H](O)[C@H](O)[C@H]1O	·	·	42%	46	·
Cn1cnnc1Sc1ccc(CN2CCOc3ccc(C4=Cc5ccccc5CC4)cc3C2)o1	·	·	20%	·	·
N#Cc1nc(-c2cccs2)oc1NCc1ccc(Cl)cc1	-3%	1%	12%	-33	10µM*
CC(=O)Nc1ccc(/C=N/NC(=O)c2cc3cc(C)ccc3nc2C)cc1	-17%	25%	-1%	-8	-1%
COc1ccc(OCC(=O)Nc2cccc(-c3nc4ccccc4o3)c2)cc1	-14%	3%	-1%	20	10µM*
CCCCC(=O)NC(c1ccco1)c1c(O)ccc2ccccc12 (stereo unspecified)	0%	-9%	-13%	25	-17%
COc1cc(NC(=O)c2cc3c(C)nc4ccccc4c3o2)cc(OC)c1OC	-4%	·	0%	-24	?
COc1ccccc1Nc1c2c(nc3ccc(NC(=O)c4ccc(N(C)C)cc4)cc13)CCCC2	3.2µM*	?	-27%	-101*	·
O=C(Nc1ccnn1C1CCN(C(=O)c2ccccc2C(F)(F)F)CC1)C1CC1	-1%	?	15%	-78*	5%
ClCCN(CCCl)c1ccc(C2=NCCc3ccccc32)cc1	?	?	?	-74*	?
Cc1ccc(CC(=O)Nc2ccc3c(c2)N(C)C(=O)c2ccccc2S3)cc1	·	?	-17%	?	·
Cc1ccc2sc(N(CCCN(C)C)C(=O)c3ccc(S(=O)(=O)N(C)Cc4ccccc4)cc3)nc2c1C	?	?	32µM*	-23	3.5µM*
SMILES	MARV entry inh	LASV entry inh	FMDV inh	HCMV antiviral	HCV inhibitor
COc1ccc(NC(=S)N2CCN(c3ncccn3)CC2)c(OC)c1	·	·	-14%	0	5%
COc1ccc(CN2CCN(c3ncnc4sc5c(c34)CCCC5)CC2)cc1F	7%[46.1 µM]	-4%[46.1 µM]	?	-70*	·
CC(=O)OC[C@H]1O[C@H](CC=NOC[C@@H](C)[C@H](OCc2ccccc2)C(C)C)C=C[C@@H]1OC(C)=O	-10%[14.2 µM]	·	·	·	·
COc1ccccc1-n1c(/C=C/c2ccccn2)nc2ccccc2c1=O	?	?	?	-101*	?
Cc1ccc(-n2c(C)nc3c(cnn3-c3ccc(F)cc3)c2=O)cc1	?	-12%	?	-83*	?
O=C(NCc1ccccn1)c1coc(=O)c(Br)c1	-13%	-1%	20µM*	50	13%
COC(=O)c1ccccc1NC(=S)N(Cc1ccc2c(c1)OCO2)Cc1cc2cc(OC)ccc2[nH]c1=O	?	?	-11%	?	11µM*
O=C(Nc1cccc(C(F)(F)F)c1)C1Cc2c(-c3ccccc3Oc3ccccc3)ccnc2O1 (stereo unspecified)	·	·	?	-16	·
C[C@@H]1C[C@@H]2OC(=O)[C@]3(C)[C@H]2[C@@H](OC3(C)O)[C@]2(C)C(=O)C=C[C@H]12 (stereo partly specified)	·	·	-28%	23	-4%
Cc1cccc(N2CCN(C(=O)CCNS(=O)(=O)c3ccc4c(c3)oc(=O)n4C)CC2)c1C	?	?	?	-39	?
COc1ccc(S(=O)(=O)N2CCCCC2)cc1NC(=O)CN(Cc1ccco1)Cc1ccco1	·	·	?	-70*	10µM*
COc1cc(-c2nc(C(=O)NCC3CCCO3)cc3c2[nH]c2ccccc23)cc(OC)c1OC (stereo unspecified)	·	·	?	18	3.5µM*
Cc1cc(C(c2cc(C)c(N)c(C)c2)c2ccco2)cc(C)c1N	?	-15%	-8%	1	5%
Cn1cc(CNC(=O)c2cc(COc3ccc4c(c3)CCCC4)on2)cn1	-4%	-19%	-23%	-4	-22%
COc1cc(C=O)ccc1OCCCOc1ccccc1C(=O)O	?	?	8.9µM*	26	-13%
COc1ccc(-c2csc(NC(=O)c3c(OC)cccc3OC)n2)cc1	-20%	-1%	0%	-16	?
CCOC(=O)c1ccc(N2C(=O)c3[nH]nc(-c4ccc(OC)cc4)c3C2c2ccc(C)cc2)cc1 (stereo unspecified)	?	?	-15%	-83*	·
COc1ccc(O)c(CN2CCC3(CCC(CNC(=O)c4ccccc4)O3)CC2)c1 (stereo unspecified)	·	·	-8%	·	·
Oc1cc2c(cc1O)[C@H]1c3ccccc3CN[C@H]1CC2	16µM*	·	-4%	·	·
C=CCn1c(SCc2nc3scc(-c4ccccc4)c3c(=O)[nH]2)nnc1-c1ccccc1F	?	-9%	28µM*	-15	-18%
NNC(=O)C1=NN=C(C23CC4CC(CC(C4)C2)C3)C1	17%[46.1 µM]	·	·	·	·
Cc1ccc(Nc2ncnc3sc(C)c(C)c23)cc1C	19%	15%	9%	35	?
CCCCC(=O)NC(c1cccs1)c1cc(Cl)c2cccnc2c1O (stereo unspecified)	·	·	-16%	-100*	2.2µM*
